Test results from PubChem BioAssay AID1159580 (chemical genetic matrix, 2015).
The campaign covered roughly 5,500 compounds. About 2,000 (36%) were called active. Not shown: some 18% with an inconclusive outcome. Cut-off read from the data, not from the text of the source: active = normalized growth mostly below about 0.91 (no sharp cut-off); inconclusive = no clear call, values can overlap the other calls; inactive = mostly above about 0.92. The list shows a part of the results.

Experiment: chemical genetic growth profiling, strain panel (AID 1159580);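 note: tested at 20 µM; growth read once vehicle control cultures reached saturation at 30 °C; 1 = growth at the plate median or of vehicle wells; lower values mean less growth of the strain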
Settings: growth OD

Measured: normalized growth

Clc1ccc(C(OCCN2CCCCC2)c2ccccc2)cc1 (centres undefined)
inactive: S. cerevisiae deletion strains, locus YJR043C, strain POL32, active compounds read low 1.02 | S. cerevisiae deletion strains, locus YJR075W, strain HOC1, active compounds read low 0.948 | S. cerevisiae deletion strains, locus YKL009W, strain mrt4, active compounds read low 0.996 | S. cerevisiae deletion strains, locus YKL068W, active compounds read low 1 | S. cerevisiae deletion strains, locus YKL085W, strain MDH1 (second series), active compounds read low 0.997 | S. cerevisiae deletion strains, locus YKL085W, strain MDH1, active compounds read low 0.997 | S. cerevisiae deletion strains, locus YKL160W, strain elf1, active compounds read low 1.02 | S. cerevisiae deletion strains, locus YKL190W, strain CNB1, active compounds read low 1.01 | S. cerevisiae deletion strains, locus YKR001C, strain vps1, active compounds read low 0.994 | S. cerevisiae deletion strains, locus YKR026C, strain gcn3, active compounds read low 1.02 | S. cerevisiae deletion strains, locus YKR091W, strain srl3, active compounds read low 1.02 | S. cerevisiae deletion strains, locus YLL001W, strain dnm1, active compounds read low 1.02 | S. cerevisiae deletion strains, locus YLL026W, active compounds read low 1.02 | S. cerevisiae deletion strains, locus YLL041C, strain sdh2, active compounds read low 1.01 | S. cerevisiae deletion strains, locus YLR027C, strain aat2, active compounds read low 1.02 | S. cerevisiae deletion strains, locus YLR039C, strain RIC1, active compounds read low 1.26 | S. cerevisiae deletion strains, locus YLR058C, strain SHM2, active compounds read low 1 | S. cerevisiae deletion strains, locus YLR102C, strain apc9, active compounds read low 0.999 | S. cerevisiae deletion strains, locus YLR221C, strain rsa3, active compounds read low 1.01 | S. cerevisiae deletion strains, locus YLR258W, strain gsy2, active compounds read low 1.02 | S. cerevisiae deletion strains, locus YLR262C, strain YPT6 (second series), active compounds read low 1.07 | S. cerevisiae deletion strains, locus YLR262C, strain YPT6, active compounds read low 1.27 | S. cerevisiae deletion strains, locus YLR268W, strain sec22, active compounds read low 0.96 | S. cerevisiae deletion strains, locus YLR320W, strain mms22, active compounds read low 1.01 | S. cerevisiae deletion strains, locus YLR330W, strain CHS5, active compounds read low 1.01 | S. cerevisiae deletion strains, locus YLR342W, strain FKS1 (second series), active compounds read low 0.907 | S. cerevisiae deletion strains, locus YLR342W, strain FKS1, active compounds read low 1.04 | S. cerevisiae deletion strains, locus YLR357W, strain rsc2, active compounds read low 1.02 | S. cerevisiae deletion strains, locus YLR370C, strain arc18, active compounds read low 1 | S. cerevisiae deletion strains, locus YLR371W, strain rom2, active compounds read low 1.01 | S. cerevisiae deletion strains, locus YLR384C, strain iki3, active compounds read low 1.01 | S. cerevisiae deletion strains, locus YLR418C, strain cdc73, active compounds read low 0.852 | S. cerevisiae deletion strains, locus YML016C, strain PPZ1, active compounds read low 0.999 | S. cerevisiae deletion strains, locus YML032C, strain rad52, active compounds read low 0.979 | S. cerevisiae deletion strains, locus YML120C, strain ndi1, active compounds read low 1.01 | S. cerevisiae deletion strains, locus YML124C, strain tub3, active compounds read low 1.01 | S. cerevisiae deletion strains, locus YMR058W, strain fet3, active compounds read low 1.02 | S. cerevisiae deletion strains, locus YMR078C, strain ctf18, active compounds read low 1 | S. cerevisiae deletion strains, locus YMR125W, strain sto1, active compounds read low 1.03 | S. cerevisiae deletion strains, locus YMR129W, active compounds read low 1.03 | S. cerevisiae deletion strains, locus YMR205C, strain PFK2, active compounds read low 1.01 | S. cerevisiae deletion strains, locus YMR223W, strain ubp8, active compounds read low 0.987 | S. cerevisiae deletion strains, locus YMR231W, strain pep5, active compounds read low 1.02 | S. cerevisiae deletion strains, locus YMR263W, strain SAP30, active compounds read low 0.977 | S. cerevisiae deletion strains, locus YMR307W, strain GAS1, active compounds read low 1.12 | S. cerevisiae deletion strains, locus YNL067W, strain RPL9B, active compounds read low 0.98 | S. cerevisiae deletion strains, locus YNL071W, strain lat1, active compounds read low 1.02 | S. cerevisiae deletion strains, locus YNL128W, strain TEP1, active compounds read low 0.955 | S. cerevisiae deletion strains, locus YNL153C, strain GIM3, active compounds read low 0.971 | S. cerevisiae deletion strains, locus YNL209W, strain ssb2, active compounds read low 1.03 | S. cerevisiae deletion strains, locus YNL233W, strain BNI4, active compounds read low 0.986 | S. cerevisiae deletion strains, locus YNL248C, strain rpa49, active compounds read low 1.03 | S. cerevisiae deletion strains, locus YNL250W, strain rad50, active compounds read low 0.991 | S. cerevisiae deletion strains, locus YNL271C, strain bni1, active compounds read low 0.997 | S. cerevisiae deletion strains, locus YNL298W, strain CLA4, active compounds read low 1 | S. cerevisiae deletion strains, locus YNL307C, strain MCK1, active compounds read low 0.992 | S. cerevisiae deletion strains, locus YNL322C, strain KRE1 (second series), active compounds read low 1.03 | S. cerevisiae deletion strains, locus YNL322C, strain KRE1, active compounds read low 1.01 | S. cerevisiae deletion strains, locus YNR049C, strain mso1, active compounds read low 0.999 | S. cerevisiae deletion strains, locus YNR052C, strain pop2, active compounds read low 0.965 | S. cerevisiae deletion strains, locus YOL006C, strain TOP1, active compounds read low 0.592 | S. cerevisiae deletion strains, locus YOL012C, strain htz1 0.731 | S. cerevisiae deletion strains, locus YOL147C, strain pex11, active compounds read low 0.997 | S. cerevisiae deletion strains, locus YOR001W, strain rrp6, active compounds read low 1.02 | S. cerevisiae deletion strains, locus YOR061W, strain CKA2, active compounds read low 1 | S. cerevisiae deletion strains, locus YOR069W, strain VPS5, active compounds read low 0.997 | S. cerevisiae deletion strains, locus YOR070C, strain gyp1, active compounds read low 1.03 | S. cerevisiae deletion strains, locus YOR080W, strain dia2, active compounds read low 1.02 | S. cerevisiae deletion strains, locus YOR083W, strain WHI5, active compounds read low 1.02 | S. cerevisiae deletion strains, locus YOR106W, strain vam3, active compounds read low 1.01 | S. cerevisiae deletion strains, locus YOR136W, strain idh2, active compounds read low 1 | S. cerevisiae deletion strains, locus YOR144C, strain elg1, active compounds read low 1 | S. cerevisiae deletion strains, locus YOR184W, strain ser1, active compounds read low 1.04 | S. cerevisiae deletion strains, locus YOR265W, strain rbl2, active compounds read low 1.01 | S. cerevisiae deletion strains, locus YOR270C, strain vph1, active compounds read low 0.797 | S. cerevisiae deletion strains, locus YOR290C, strain snf2, active compounds read low 1.01 | S. cerevisiae deletion strains, locus YOR316C, strain cot1, active compounds read low 1 | S. cerevisiae deletion strains, locus YPL051W, strain arl3, active compounds read low 1.01 | S. cerevisiae deletion strains, locus YPL055C, strain LGE1, active compounds read low 0.958 | S. cerevisiae deletion strains, locus YPL078C, strain atp4, active compounds read low 1.02 | S. cerevisiae deletion strains, locus YPL106C, strain sse1, active compounds read low 1.02 | S. cerevisiae deletion strains, locus YPL240C, strain hsp82, active compounds read low 1.01 | S. cerevisiae deletion strains, locus YPL241C, strain CIN2, active compounds read low 1 | S. cerevisiae deletion strains, locus YPR119W, strain clb2, active compounds read low 1 | S. cerevisiae deletion strains, locus YPR141C, strain kar3, active compounds read low 0.993 | S. cerevisiae deletion strains, locus YPR163C, strain tif3, active compounds read low 0.981 | S. cerevisiae deletion strains, locus YPR167C, strain met16, active compounds read low 1 | S. cerevisiae deletion strains, strain wtn01, active compounds read low 0.974 | S. cerevisiae strains, strain wild type, active compounds read low 0.988
